Several values for one entry are separate records, joined by “and”; a condition that tells them apart may be missing. Identical values can stand only once. About 83,000 compounds went through this panel and 20% of them were active in at least one assay; those are over-represented in the sample as a whole.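 Negative percent growth values reflect cell death: -40 means 40% of the cells present at the start died, and -100 means all died.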 Activity calls are given as the source filed them. How the source made its calls: active means growth percent below 10; inactive means the rest.
What was measured:
Assay in all cases: NCI-60 one-dose screen, 48 h (100 = growth as untreated, 0 = no growth, -100 = all killed)
Settings in all cases: 10 µM unless noted
SK-MEL-2 melanoma = tested on: SK-MEL-2 melanoma
EKVX NSCLC = tested on: EKVX NSCLC
SN12C renal = tested on: SN12C renal
UO-31 renal = tested on: UO-31 renal
TK-10 renal = tested on: TK-10 renal
ACHN renal = tested on: ACHN renal
CAKI-1 renal = tested on: CAKI-1 renal
A498 renal = tested on: A498 renal
CCRF-CEM leukemia = tested on: CCRF-CEM leukemia
MOLT-4 leukemia = tested on: MOLT-4 leukemia

Measured: growth

O=C(O)/C=C/C=C/c1ccccc1
inactive: SK-MEL-2 melanoma 104% and 115% | EKVX NSCLC 100% | SN12C renal 96% and 106% | UO-31 renal 93.1% and 88.4% | TK-10 renal 97.3% and 106% | ACHN renal 103% and 109% | CAKI-1 renal 98.9% and 101% | A498 renal 73.4% | CCRF-CEM leukemia 102% and 95.1% | MOLT-4 leukemia 106% and 109%

COc1ccc(CCN=Cc2ccc(Cl)cc2)cc1OC
inactive: SK-MEL-2 melanoma 98.4% | EKVX NSCLC 111% | SN12C renal 99.5% | UO-31 renal 83.7% | TK-10 renal 107% | ACHN renal 106% | CAKI-1 renal 101% | A498 renal 95.3% | CCRF-CEM leukemia 105% | MOLT-4 leukemia 99.9%

CCN(CC)C(CC(=O)c1ccccc1)C(=O)c1ccccc1 (stereo not given)
inactive: SK-MEL-2 melanoma 110% | EKVX NSCLC 98.2% | SN12C renal 93.4% | UO-31 renal 84.1% | TK-10 renal 70.2% | ACHN renal 71.2% | CAKI-1 renal 101% | A498 renal 75.1% | CCRF-CEM leukemia 30.4% | MOLT-4 leukemia 27.9%

CN(C)c1ccc(C(=N)c2ccc(N(C)C)cc2)cc1
22.1% (inactive) and 3.75% (active): SK-MEL-2 melanoma
15.2% (inactive) and -1.88% (active): A498 renal
inactive: EKVX NSCLC 58% and 48.4% | SN12C renal 40.8% and 42.4% | UO-31 renal 50.1% and 37.5% | TK-10 renal 37% and 67% | ACHN renal 50.9% and 49.9% | CAKI-1 renal 30.8% and 19% | CCRF-CEM leukemia 33.5% | MOLT-4 leukemia 29.2% and 16.8%

COc1ccc(CCNC(=S)NN)cc1OC
inactive: SK-MEL-2 melanoma 118% | EKVX NSCLC 103% | SN12C renal 117% | UO-31 renal 90.2% | TK-10 renal 120% | ACHN renal 102% | CAKI-1 renal 108% | A498 renal 106% | CCRF-CEM leukemia 92.5% | MOLT-4 leukemia 108%

COc1cc(C2c3cc4c(cc3C(OC(=O)C[n+]3ccccc3)C3COC(=O)C23)OCO4)cc(OC)c1OC (stereo not given)
inactive: SK-MEL-2 melanoma 33.5% | EKVX NSCLC 42.5% | SN12C renal 12.4% | UO-31 renal 39.4% | TK-10 renal 63.4% | ACHN renal 20.9% | CAKI-1 renal 18.1% | CCRF-CEM leukemia 12.9% | MOLT-4 leukemia 15.5%
active: A498 renal -19.9%

CNc1ccc(O)cc1
inactive: SK-MEL-2 melanoma 110% and 118% | EKVX NSCLC 80.1% | SN12C renal 103% | UO-31 renal 82.4% and 95.4% | TK-10 renal 144% and 121% | ACHN renal 92.6% and 112% | CAKI-1 renal 105% and 104% | A498 renal 90.9% and 68.1% | CCRF-CEM leukemia 101% and 110% | MOLT-4 leukemia 110% and 129%

Cc1cc(-c2ccc(N=Nc3c(C)nn(-c4ccc(S(=O)(=O)O)cc4)c3O)c(C)c2)ccc1N=Nc1ccc(O)c(C(=O)O)c1
inactive: SK-MEL-2 melanoma 73% | EKVX NSCLC 104% | SN12C renal 95.8% | UO-31 renal 69.1% | TK-10 renal 141% | ACHN renal 98% | CAKI-1 renal 100% | A498 renal 120% | CCRF-CEM leukemia 99.4% | MOLT-4 leukemia 102%

Nc1c(Cl)cc2c(c1Br)C(=O)c1ccccc1C2=O
inactive: SK-MEL-2 melanoma 103% | EKVX NSCLC 60.2% | SN12C renal 87.3% | UO-31 renal 63.2% | TK-10 renal 108% | ACHN renal 73% | CAKI-1 renal 82.3% | A498 renal 110% | CCRF-CEM leukemia 96.2% | MOLT-4 leukemia 87.8%

COc1ccc(CCO)cc1
inactive: SK-MEL-2 melanoma 91.7% | EKVX NSCLC 107% | SN12C renal 100% | UO-31 renal 96.9% | TK-10 renal 96.3% | ACHN renal 103% | CAKI-1 renal 102% | A498 renal 97.2% | CCRF-CEM leukemia 101% | MOLT-4 leukemia 60.7%

Cc1c(Cl)cc(Cl)c(N)c1Cl
inactive: SK-MEL-2 melanoma 104% | EKVX NSCLC 103% | SN12C renal 117% | UO-31 renal 92.6% | TK-10 renal 109% | ACHN renal 115% | CAKI-1 renal 88.7% | A498 renal 91% | CCRF-CEM leukemia 95.5% | MOLT-4 leukemia 110%

CC(=O)Oc1cc(C(C)C)c(OCCN(C)C)cc1C
inactive: SK-MEL-2 melanoma 116% and 119% | EKVX NSCLC 107% | SN12C renal 96.7% and 97.6% | UO-31 renal 94.2% and 97.3% | TK-10 renal 112% and 121% | ACHN renal 99.4% | CAKI-1 renal 91.9% and 95.3% | A498 renal 98.3% and 97.4% | CCRF-CEM leukemia 113% and 99.6% | MOLT-4 leukemia 117% and 105%

Nc1[nH][nH]c(=O)c1N=Nc1ccccc1
inactive: SK-MEL-2 melanoma 122% and 100% | EKVX NSCLC 85.3% and 91.3% | SN12C renal 97.6% and 106% | UO-31 renal 82.7% and 85.1% | TK-10 renal 112% and 109% | ACHN renal 91.2% and 104% | CAKI-1 renal 104% | A498 renal 86.8% and 86.2% | CCRF-CEM leukemia 108% | MOLT-4 leukemia 121% and 100%

CCN(CC)C(=S)SCCO
inactive: SK-MEL-2 melanoma 105% | EKVX NSCLC 106% | SN12C renal 105% | UO-31 renal 93.8% | TK-10 renal 86% | ACHN renal 111% | CAKI-1 renal 107% | A498 renal 75.6% | CCRF-CEM leukemia 100% | MOLT-4 leukemia 96.6%

CCCCCCC(C)CC1=C(O)c2ccccc2C(=O)C1=O (stereo not given)
inactive: SK-MEL-2 melanoma 68.9% | EKVX NSCLC 62% | SN12C renal 46.6% | UO-31 renal 42.7% | TK-10 renal 60.5% | ACHN renal 37.5% | CAKI-1 renal 39.7% | A498 renal 54.3% | CCRF-CEM leukemia 33.3% | MOLT-4 leukemia 26.6%

O=C(O)COc1ccccc1F
inactive: SK-MEL-2 melanoma 102% | EKVX NSCLC 111% | SN12C renal 98.3% | UO-31 renal 103% | TK-10 renal 109% | ACHN renal 108% | CAKI-1 renal 93.2% | A498 renal 102% | CCRF-CEM leukemia 92.3% | MOLT-4 leukemia 95.3%

CC(C)(C)C1CCC(=NO)CC1 (stereo not given)
inactive: SK-MEL-2 melanoma 94.5% | EKVX NSCLC 102% | SN12C renal 103% | UO-31 renal 71.7% | TK-10 renal 108% | ACHN renal 105% | CAKI-1 renal 97.2% | A498 renal 97.4% | CCRF-CEM leukemia 99.8% | MOLT-4 leukemia 123%

COc1ccc(/C=C/C(=O)O)cc1OC
inactive: SK-MEL-2 melanoma 108% and 101% | EKVX NSCLC 106% and 103% | SN12C renal 101% and 105% | UO-31 renal 100% and 97.5% | TK-10 renal 102% and 92.5% | ACHN renal 104% and 112% | CAKI-1 renal 101% | A498 renal 104% | CCRF-CEM leukemia 98.1% | MOLT-4 leukemia 104% and 108%

O=C1c2cccnc2-c2ncccc21
inactive: SK-MEL-2 melanoma 122% [100 µM] | EKVX NSCLC 99.6% [100 µM] | SN12C renal 108% [100 µM] | UO-31 renal 97.1% [100 µM] | TK-10 renal 97.1% [100 µM] | ACHN renal 112% [100 µM] | CAKI-1 renal 103% [100 µM] | A498 renal 103% [100 µM] | CCRF-CEM leukemia 106% [100 µM] | MOLT-4 leukemia 117% [100 µM]

CC(=O)C[n+]1ccccc1Sc1ccc(Cl)cc1
inactive: SK-MEL-2 melanoma 132% | EKVX NSCLC 103% | SN12C renal 49.5% | UO-31 renal 60.5% | TK-10 renal 104% | ACHN renal 113% | CAKI-1 renal 90.9% | A498 renal 76.4% | MOLT-4 leukemia 18.9%
active: CCRF-CEM leukemia -9.4%

CCOC(=O)C1=C(C)NC(C)=C(C(=O)OCC)C1
inactive: SK-MEL-2 melanoma 109% and 110% | EKVX NSCLC 109% | SN12C renal 94.7% and 109% | UO-31 renal 98.9% and 90.4% | TK-10 renal 107% and 101% | ACHN renal 109% and 105% | CAKI-1 renal 113% and 97.6% | A498 renal 112% | CCRF-CEM leukemia 86.9% and 56% | MOLT-4 leukemia 134% and 101%

COc1ccccc1OCC(O)CO (stereo not given)
inactive: SK-MEL-2 melanoma 98.3% and 110% | EKVX NSCLC 102% and 83.5% | SN12C renal 95.2% and 103% | UO-31 renal 87.6% and 96.4% | TK-10 renal 98% | ACHN renal 102% and 110% | CAKI-1 renal 90.8% | A498 renal 98% and 87.8% | CCRF-CEM leukemia 98.5% and 97.1% | MOLT-4 leukemia 144% and 121%

CCC(C)NC(=O)c1ccccc1C (stereo not given)
inactive: SK-MEL-2 melanoma 104% | EKVX NSCLC 91.2% | SN12C renal 96.5% | UO-31 renal 94.2% | TK-10 renal 99.3% | ACHN renal 95.4% | CAKI-1 renal 95.3% | A498 renal 89.2% | CCRF-CEM leukemia 103% | MOLT-4 leukemia 114%
